# Laboratory results: PubChem BioAssay
# Activity calls are given as the source filed them.
# Key:
# [1] = tested on: Plasmodium falciparum Sir2 (PF13_0152, Sir2A); test: Plasmodium falciparum Sir2A binding compounds – biochemical, small-molecule microarray, 635 nm fluorescence, primary screen (AID 1098); settings: fluorescence 635 nm, higher = more signal;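 note: score merges spot fluorescence intensity with its signal-to-noise ratio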
# [2] = probe aDKK1 binding to arrayed compounds – biochemical, biotinylated probe, 635/667 nm fluorescence, primary screen (AID 1099); settings: small-molecule microarray, higher = more signal;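 note: score merges 667nm spot fluorescence with signal to noise across triplicate slides; reference of the scale not given here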
# [3] = probe aCHRDL2 binding to arrayed compounds – biochemical, biotinylated probe, 635/667 nm fluorescence, primary screen (AID 1100); settings: small-molecule microarray, higher = more signal
# [4] = change in splice reporter luminescence, either direction, cell-based, HEK293, spliceosome inhibition project, primary screen (AID 1101); settings: HEK293 splicing luciferase reporter, 24 h, higher = more signal, called active from +8 up or from −8 down;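 note: HEK293 cells carrying a splicing-competent luciferase reporter gene; test concentration not given here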
# [5] = target: Fibroblast growth factor 10 (Homo sapiens) (UniProt O15520); test: compounds binding fibroblast growth factor 10 – biochemical, small-molecule microarray, 635 nm fluorescence, primary screen (AID 1102); settings: FGF10 binding, fluorescence 635 nm, higher = more signal
# Chain of Fibroblast growth factor 10 (Homo sapiens) (O15520 whole entry, looked up): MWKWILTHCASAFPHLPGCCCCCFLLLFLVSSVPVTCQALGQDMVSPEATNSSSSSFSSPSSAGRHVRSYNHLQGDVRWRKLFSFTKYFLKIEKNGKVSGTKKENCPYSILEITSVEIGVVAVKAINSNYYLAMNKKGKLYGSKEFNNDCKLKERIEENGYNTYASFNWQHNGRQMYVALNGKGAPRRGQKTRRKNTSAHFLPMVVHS
# [6] = tested on: glycogen synthase kinase-3 (GSK3A per assay name; protocol says GSK3B); test: compounds binding glycogen synthase kinase-3 – biochemical, small-molecule microarray, 635 nm fluorescence, GSK3A, primary screen (AID 1103); settings: fluorescence 635 nm, higher = more signal; note: the record names both GSK3A and GSK3B
# [7] = target: Epidermal growth factor receptor (Homo sapiens) (UniProt P00533); test: compounds binding epidermal growth factor receptor – biochemical, small-molecule microarray, 635 nm fluorescence, primary screen (AID 1104); settings: EGFR binding, higher = more signal;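 note: score merges 667 nm emission intensity with spot signal to noise over triplicate slides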
# Chain of Epidermal growth factor receptor (Homo sapiens) (P00533 whole entry, looked up): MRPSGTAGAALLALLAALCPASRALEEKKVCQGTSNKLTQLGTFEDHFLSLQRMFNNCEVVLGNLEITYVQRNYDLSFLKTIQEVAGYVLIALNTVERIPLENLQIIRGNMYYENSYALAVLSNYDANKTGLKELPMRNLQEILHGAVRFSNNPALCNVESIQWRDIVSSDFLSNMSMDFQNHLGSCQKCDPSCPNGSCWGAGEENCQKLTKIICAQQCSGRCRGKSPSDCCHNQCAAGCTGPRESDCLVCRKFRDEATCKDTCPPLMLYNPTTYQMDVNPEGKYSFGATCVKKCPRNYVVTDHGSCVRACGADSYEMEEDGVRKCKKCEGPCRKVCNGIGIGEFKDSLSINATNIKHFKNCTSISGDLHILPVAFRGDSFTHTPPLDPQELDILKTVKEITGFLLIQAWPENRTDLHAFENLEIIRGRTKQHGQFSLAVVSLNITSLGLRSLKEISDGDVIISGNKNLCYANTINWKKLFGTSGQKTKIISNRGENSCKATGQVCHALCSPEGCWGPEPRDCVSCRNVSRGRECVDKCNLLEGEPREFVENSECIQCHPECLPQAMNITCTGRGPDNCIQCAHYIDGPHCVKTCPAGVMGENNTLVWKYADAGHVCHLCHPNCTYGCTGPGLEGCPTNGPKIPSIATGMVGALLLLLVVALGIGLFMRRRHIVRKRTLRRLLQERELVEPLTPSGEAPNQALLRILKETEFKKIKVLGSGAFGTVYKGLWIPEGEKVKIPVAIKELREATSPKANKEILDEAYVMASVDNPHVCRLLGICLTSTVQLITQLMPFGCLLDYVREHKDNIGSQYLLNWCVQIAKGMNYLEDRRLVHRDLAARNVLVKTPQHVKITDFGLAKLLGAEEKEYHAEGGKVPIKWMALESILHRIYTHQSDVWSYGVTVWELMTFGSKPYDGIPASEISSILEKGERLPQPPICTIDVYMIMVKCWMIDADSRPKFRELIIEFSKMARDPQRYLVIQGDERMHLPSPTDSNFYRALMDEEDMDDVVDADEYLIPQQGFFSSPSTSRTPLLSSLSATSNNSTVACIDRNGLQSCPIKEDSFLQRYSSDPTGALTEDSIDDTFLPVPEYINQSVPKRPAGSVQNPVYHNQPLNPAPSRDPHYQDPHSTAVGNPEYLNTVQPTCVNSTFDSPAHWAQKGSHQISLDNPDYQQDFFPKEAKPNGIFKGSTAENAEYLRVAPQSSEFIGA
# [8] = target: Follistatin-related protein 3 (Homo sapiens) (UniProt O95633); test: compounds binding follistatin-related protein 3 – biochemical, small-molecule microarray, 635 nm fluorescence, primary screen (AID 1105); settings: FSTL3 binding, higher = more signal;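 note: score merges emission near 667 nm and signal to noise per printed spot across three slides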
# Chain of Follistatin-related protein 3 (Homo sapiens) (O95633 whole entry, looked up): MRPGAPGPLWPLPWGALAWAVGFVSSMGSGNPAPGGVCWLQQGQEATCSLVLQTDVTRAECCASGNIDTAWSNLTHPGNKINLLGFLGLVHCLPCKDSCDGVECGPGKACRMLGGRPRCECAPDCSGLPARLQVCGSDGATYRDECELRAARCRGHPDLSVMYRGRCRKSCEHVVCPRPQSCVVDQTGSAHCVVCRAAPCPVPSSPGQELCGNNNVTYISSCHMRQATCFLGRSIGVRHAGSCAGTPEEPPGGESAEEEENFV
# [9] = target: Dickkopf-related protein 1 (Homo sapiens) (UniProt O94907); test: small molecules binding DKK1 protein – biochemical, small-molecule microarray, 635 nm fluorescence scan, primary screen (AID 1106); settings: higher = more signal;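 note: score merges emission near 667 nm with signal to noise over three replicate slides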
# Chain of Dickkopf-related protein 1 (Homo sapiens) (O94907 whole entry, looked up): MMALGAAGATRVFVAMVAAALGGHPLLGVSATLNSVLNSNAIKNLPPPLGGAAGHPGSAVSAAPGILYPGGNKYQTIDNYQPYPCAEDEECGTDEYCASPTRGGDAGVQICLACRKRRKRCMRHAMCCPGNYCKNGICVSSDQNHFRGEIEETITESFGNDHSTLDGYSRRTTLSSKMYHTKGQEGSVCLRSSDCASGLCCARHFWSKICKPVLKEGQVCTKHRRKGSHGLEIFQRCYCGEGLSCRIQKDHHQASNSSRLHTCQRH
# [10] = tested on: Inhibin beta A chain (activin A); test: small molecules binding activin A – biochemical, small-molecule microarray, 635 nm fluorescence scan, primary screen (AID 1107); settings: INHBA, higher = more signal;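 note: mouse activin A protein probed at 4.33 µg/mL on printed slides; score merges bound-protein fluorescence near 667 nm with spot signal-to-noise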
Compound,composite z-score [1],composite z-score [2],composite z-score [3],z-score [4],composite z-score [5],composite z-score [6],composite z-score [7],composite z-score [8],composite z-score [9],composite z-score [10]
COc1ccc([Si](C)(C)[C@@H]2[C@@H](CC(=O)N3Cc4ccccc4C[C@H]3CO)O[C@]3(C(=O)N(Cc4ccc(I)cc4)c4ccccc43)[C@H]2C)cc1,0.458,-0.128,-0.357,-1.36 (inactive),1.12,0.66,1.22,1.36,1.45,1.52
C=C(COC)/C(=C/C[C@@H](OC(=O)c1ccncc1)c1ccccc1OCCO)c1cnc2ccccc2c1,0.247,-0.0501,0.0321,0.488 (inactive),1.47,1.29,1.3,1.59,0.651,1.61
CCOC(=O)C1=C[C@@H](C(C)(C)C)N(S(=O)(=O)c2ccc(C)cc2)[C@H]1c1ccc(OC)cc1,0.463,0.305,-0.0462,-1.5 (inactive),0.998,1.29,0.902,1.27,0.33,0.318
CC(C)c1ccc(NN2C(C(O)c3ccccc3)C=CC3C(=O)N(c4ccccc4)C(=O)C32)cc1 (stereo not given),1.26,1.25,0.98,-0.648 (inactive),0.715,0.522,-0.144,0.634,-0.624,0.546
CCCCCCc1nc(Cc2cc(OC)c(OC)c(OC)c2)c(C)c2c1[Si](C(C)C)(C(C)C)OC2,0.197,-0.1,-0.35,-2.3 (inactive),0.261,0.104,-0.0718,0.237,0.163,0.987
C=C(CC1([C@@H](NP(=O)(c2ccccc2)c2ccccc2)[C@H]2C[C@@H]2CCCC)CC1)c1cccc(OC)c1,-0.167,0.91,1.15,-2.52 (inactive),0.158,-0.3,-0.28,0.463,-1.14,1.03
COc1ccc([Si](C)(C)[C@@H]2[C@@H](CC(=O)N(CCO)Cc3ccccc3)O[C@]3(C(=O)N(Cc4cccc(I)c4)c4ccccc43)[C@H]2C)cc1,0.824,-0.0248,0.337,-0.847 (inactive),1.45,0.766,0.661,1.42,1.34,0.963
CN1C2C=C(c3ccc(CO)cc3)C(C3C(=O)N(C(N)=O)C(=O)C32)C1C1CC1 (stereo not given),0.261,-0.202,0.0427,0.0567 (inactive),-0.241,-0.32,-0.127,-0.722,-0.188,-0.586
C=C(CCCC)/C(=C/C[C@@H](OC(C)=O)c1ccc(OCCO)cc1)c1cc(C(=O)OC)ccc1OC,1.14,0.0822,0.411,0.374 (inactive),0.151,0.244,-0.597,-0.137,-0.348,0.763
COC(=O)C(CC#Cc1ccc2c(c1)[C@]1(C(=O)N2)[C@H](C(N)=O)[C@H]2C(=O)O[C@H](c3ccccc3)[C@H](c3ccccc3)N2[C@@H]1c1ccccc1OCCO)C(=O)OC,1.39,-0.109,0.567,1.09 (inactive),0.785,1.15,-0.0452,0.385,-0.151,-0.278
COCCCNC(=O)[C@]1(Cc2ccccc2CN=[N+]=[N-])N=C(c2ccc(OCCCO)cc2)O[C@@H]1c1ccccc1N=[N+]=[N-],0.427,1.36,1.38,-0.486 (inactive),0.575,0.672,0.003,0.205,0.0122,1.4
C=C(COC)C(=O)CC[C@H](OC(C)=O)c1ccccc1OCCO,0.858,-0.348,0.151,-0.0648 (inactive),1.5,-0.41,-0.567,-0.262,0.0024,1.13
Cc1ccc(S[C@]2(C(=O)NCc3ccccc3)CC(=O)N(Cc3ccccc3Cl)[C@@H]2c2ccc(CO)cc2)cc1,1.07,0.169,0.603,-0.419 (inactive),-0.35,0.165,-1.31,-0.648,-0.743,0.0073
C=CCN1C(=O)[C@]2(O[C@H](CCO)[C@@H]([Si](C)(C)c3ccc(OC)cc3)[C@@H]2C)c2cc(N3C(=O)c4ccccc4Oc4ccccc43)ccc21,1.16,-0.252,0.117,-1.38 (inactive),0.402,0.209,0.0038,0.255,0.107,0.206
C=C(CCCC)C(=O)CC[C@H](OC(=O)c1ccccc1-c1ccccc1C(=O)O)c1cccc(OCCO)c1,0.642,-0.399,-0.454,-0.289 (inactive),-0.282,-0.121,-0.988,-0.578,0.0668,1.33
COCCOC(=O)N1C(=O)[C@@]2(c3cc(C#CCC(C(=O)OC)C(=O)OC)ccc31)[C@H](c1ccc(O)cc1)N1[C@H](c3ccccc3)[C@H](c3ccccc3)OC(=O)[C@H]1[C@@H]2C(=O)N1CCc2cc(OC)c(OC)cc2C1,1.21,-0.149,0.131,0.0333 (inactive),1.09,1.08,0.294,0.728,0.384,0.0348
CCCCCCc1nc(-c2ccc(OC)nc2)c(C)c2c1[Si](C(C)C)(C(C)C)OC2,-0.299,-0.202,-0.358,-2 (inactive),-0.168,-0.264,0.218,0.565,1.03,0.444
COCCCNC(=O)[C@]1(Cc2ccccc2N=[N+]=[N-])N=C(c2ccc(OCCCO)cc2)O[C@@H]1c1ccccc1,1.5,1.23,1.28,1.08 (inactive),0.612,1.25,-0.137,0.597,-0.425,0.97
COC(=O)C(CC#Cc1ccc2c(c1)[C@]1(C(=O)N2)[C@H](C(=O)NC[C@H](O)c2ccccc2)[C@H]2C(=O)O[C@H](c3ccccc3)[C@H](c3ccccc3)N2[C@@H]1c1ccc(O)cc1)C(=O)OC,0.535,-0.107,0.369,0.266 (inactive),0.243,-0.857,0.221,-0.0104,-0.293,-0.137
CC(C)C[C@H]1NC(=O)CNC(=O)[C@@]23C(=O)N[C@@H](Cc4ccccc4)C2[C@H](C)[C@@]2(C)O[C@H]2C3/C=C/C/C=C\CNC1=O (stereo not given in full),0.288,-0.129,-0.671,0.187 (inactive),0.749,0.407,0.181,0.811,0.267,1.48
COC(=O)[C@H](Cc1ccccc1)N1CC(C)(OC)O[C@@H](Cc2ccccc2)[C@H]1/C=C/C1CC1 (stereo not given in full),0.292,-0.158,0.0982,-0.579 (inactive),-0.105,0.178,-0.359,-0.151,-0.268,0.609
Cc1ccc(S(=O)(=O)N2[C@@H](c3ccccc3)C(C(=O)O)=CC[C@H]2c2ccc(F)cc2)cc1,-0.434,-0.224,0.633,-0.207 (inactive),0.876,1.08,-0.882,0.489,-0.757,-1.32
CC(C)[Si]1(C(C)C)OCc2cc(-c3ccc(-c4ccc(Cl)c(Cl)c4)o3)nc(-c3ccc(Oc4ccccc4)cc3)c21,-0.952,0.118,0.745,-1.25 (inactive),-1.78,-2.03,-1.46,-2.09,-2.01,0.434
COC(=O)[C@@]1(Cc2ccc(F)cc2)[C@H]2c3cc(C(=O)N(C)C)n(Cc4cccc5ccccc45)c3C[C@H]2CN1C(=O)c1ccccc1,0.796,0.926,1.04,0.551 (inactive),1.13,0.111,-0.953,-0.242,-1.02,0.644
CN1C(=O)C2C=CC(C(O)c3ccc(I)cc3)N(N(c3ccccc3)c3ccccc3)C2C1=O (stereo not given),0.727,-0.0078,0.914,1.19 (inactive),-0.841,-0.487,-0.882,-0.309,-0.421,1.32
O=C1O[C@H](c2ccccc2)[C@H](c2ccccc2)N2[C@H]1[C@@H](C(=O)O)[C@]1(C(=O)Nc3ccccc31)[C@H]2c1ccc(OCCO)cc1,0.975,-0.0668,-0.0097,-0.749 (inactive),0.141,-0.0583,-0.055,0.0497,-0.449,0.601
Cc1ccc(S[C@]2(C(=O)NC(C)C)CC(=O)N(Cc3ccccc3)[C@@H]2c2ccc(CO)cc2)cc1,0.0089,0.108,0.915,-0.538 (inactive),-1.18,-1.34,-1.01,-0.363,-1.51,0.159
[N-]=[N+]=NCc1ccccc1C[C@]1(C(=O)N2CCCCC2)COC(c2ccc(OCCCO)cc2)=N1,0.314,0.0279,0.552,0.0234 (inactive),0.786,1.02,1.1,0.636,0.221,-0.297
